# Laboratory results taken from paper PMC11006913.
# Where a chain is given by its changes, count along the chain named.
# What was measured:
# Test in all cases: PBM; 200 nM protein, PBS
# Conditions in all cases: dsDNA, one strand shown
# NKX2-5 [1] = biological target: NKX2-5 (Homo sapiens, UniProt P52952 125-210, R139K)
# NKX2-4 [2] = biological target: T1, NKX2-4 (Homo sapiens, UniProt Q9H2Z4 175-261, P217L)
# T1 sequence: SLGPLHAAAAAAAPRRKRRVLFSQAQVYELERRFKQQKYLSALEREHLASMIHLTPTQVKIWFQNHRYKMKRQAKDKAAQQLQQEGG
# NKX2-4 [3] = biological target: T2, NKX2-4 (Homo sapiens, UniProt Q9H2Z4 175-261, T231S)
# T2 sequence: T1 sequence with L43P, T57S
# NKX2-4 [4] = biological target: T3, NKX2-4 (Homo sapiens, UniProt Q9H2Z4 175-261)
# T3 sequence: T1 sequence with L43P
# NKX2-6 [5] = biological target: T4, NKX2-6 (Homo sapiens, UniProt A6NCS4 118-204, R150C)
# T4 sequence: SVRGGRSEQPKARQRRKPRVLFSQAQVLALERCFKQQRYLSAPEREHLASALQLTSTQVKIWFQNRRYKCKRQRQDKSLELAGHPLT
# NKX2-6 [6] = biological target: T5, NKX2-6 (Homo sapiens, UniProt A6NCS4 118-204)
# T5 sequence: T4 sequence with C33R
# NKX2-4 [7] = biological target: T6, NKX2-4 (Homo sapiens, UniProt Q9H2Z4 175-261, R246Q)
# T6 sequence: T1 sequence with L43P, R72Q
# NKX2-6 [8] = biological target: T7, NKX2-6 (Homo sapiens, UniProt A6NCS4 118-204, F151L)
# T7 sequence: T4 sequence with C33R, F34L
# NKX3-2 [9] = biological target: NKX3-2 (Homo sapiens, UniProt P78367 192-278, P234S)
# NKX2-5 [10] = biological target: NKX2-5 (Homo sapiens, UniProt P52952 125-210)
# NKX3-2 [11] = biological target: NKX3-2 (Homo sapiens, UniProt P78367 192-278)
# ALX1 [12] = biological target: ALX1 (Homo sapiens, UniProt Q15699 118-204, L144V)
# ALX1 [13] = biological target: ALX1 (Homo sapiens, UniProt Q15699 118-204, L144R)
# ALX1 [14] = biological target: ALX1 (Homo sapiens, UniProt Q15699 118-204)
# SHOX = SHOX (Homo sapiens, UniProt O15266 103-189)
# HOXB4 [15] = biological target: HOXB4 (Homo sapiens, UniProt P17483 148-234)
# HOXB4 [16] = biological target: HOXB4 (Homo sapiens, UniProt P17483 148-234, V174I)
# Chain of HOXB4 (Homo sapiens, UniProt P17483 148-234, V174I) (P17483 148-234 V174I): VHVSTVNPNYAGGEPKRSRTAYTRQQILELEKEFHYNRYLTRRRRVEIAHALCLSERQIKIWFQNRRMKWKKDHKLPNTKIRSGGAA
# Chain of NKX2-5 (Homo sapiens, UniProt P52952 125-210, R139K) (P52952 125-210 R139K): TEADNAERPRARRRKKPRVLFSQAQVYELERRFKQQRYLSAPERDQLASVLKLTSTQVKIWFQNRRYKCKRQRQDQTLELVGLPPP
# Chain of NKX2-5 (Homo sapiens, UniProt P52952 125-210) (P52952 125-210): as the sequence (P52952 125-210 R139K) above, with K15R counted along it
# Chain of NKX3-2 (Homo sapiens, UniProt P78367 192-278) (P78367 192-278): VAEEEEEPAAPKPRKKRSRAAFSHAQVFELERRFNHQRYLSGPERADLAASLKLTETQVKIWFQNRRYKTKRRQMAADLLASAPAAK
# Chain of NKX3-2 (Homo sapiens, UniProt P78367 192-278, P234S) (P78367 192-278 P234S): as the sequence (P78367 192-278) above, with P43S counted along it
# Chain of ALX1 (Homo sapiens, UniProt Q15699 118-204, L144V) (Q15699 118-204 L144V): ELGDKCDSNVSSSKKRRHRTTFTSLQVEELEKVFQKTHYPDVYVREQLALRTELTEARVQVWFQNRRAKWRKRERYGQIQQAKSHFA
# Chain of ALX1 (Homo sapiens, UniProt Q15699 118-204) (Q15699 118-204): as the sequence (Q15699 118-204 L144V) above, with V27L counted along it
# Chain of ALX1 (Homo sapiens, UniProt Q15699 118-204, L144R) (Q15699 118-204 L144R): as the sequence (Q15699 118-204 L144V) above, with V27R counted along it
# Chain of SHOX (O15266 103-189): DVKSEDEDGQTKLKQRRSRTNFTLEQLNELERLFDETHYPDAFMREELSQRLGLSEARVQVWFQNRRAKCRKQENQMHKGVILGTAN
# Chain of HOXB4 (Homo sapiens, UniProt P17483 148-234) (P17483 148-234): as the sequence (P17483 148-234 V174I) above, with I27V counted along it
sequence,measurement,setting,value
CACTTGAC,binding signal,NKX2-5 [1],"12.9 upbm affinity estimate (log intensity, higher = more binding, comparable within an allelic series)"
same,binding signal,NKX2-4 [2],"12.7 upbm affinity estimate (log intensity, higher = more binding, comparable within an allelic series)"
same,binding signal,NKX2-4 [3],"13.1 upbm affinity estimate (log intensity, higher = more binding, comparable within an allelic series)"
same,binding signal,NKX2-4 [4],"12.6 upbm affinity estimate (log intensity, higher = more binding, comparable within an allelic series)"
same,binding signal,NKX2-6 [5],"11.9 upbm affinity estimate (log intensity, higher = more binding, comparable within an allelic series)"
same,binding signal,NKX2-6 [6],"13.7 upbm affinity estimate (log intensity, higher = more binding, comparable within an allelic series)"
same,binding signal,NKX2-4 [7],"13.3 upbm affinity estimate (log intensity, higher = more binding, comparable within an allelic series)"
same,binding signal,NKX2-6 [8],"11.2 upbm affinity estimate (log intensity, higher = more binding, comparable within an allelic series)"
same,binding signal,NKX3-2 [9],"12.1 upbm affinity estimate (log intensity, higher = more binding, comparable within an allelic series)"
same,binding signal,NKX2-5 [10],"12.9 upbm affinity estimate (log intensity, higher = more binding, comparable within an allelic series)"
same,binding signal,NKX3-2 [11],"12.2 upbm affinity estimate (log intensity, higher = more binding, comparable within an allelic series)"
GCCACTTA,binding signal,NKX2-5 [1],"13.3 upbm affinity estimate (log intensity, higher = more binding, comparable within an allelic series)"
same,binding signal,NKX2-4 [2],"12.7 upbm affinity estimate (log intensity, higher = more binding, comparable within an allelic series)"
same,binding signal,NKX2-4 [3],"13 upbm affinity estimate (log intensity, higher = more binding, comparable within an allelic series)"
same,binding signal,NKX2-4 [4],"12.5 upbm affinity estimate (log intensity, higher = more binding, comparable within an allelic series)"
same,binding signal,NKX2-6 [5],"12.2 upbm affinity estimate (log intensity, higher = more binding, comparable within an allelic series)"
same,binding signal,NKX2-6 [6],"14 upbm affinity estimate (log intensity, higher = more binding, comparable within an allelic series)"
same,binding signal,NKX2-4 [7],"13.2 upbm affinity estimate (log intensity, higher = more binding, comparable within an allelic series)"
same,binding signal,NKX2-6 [8],"11.2 upbm affinity estimate (log intensity, higher = more binding, comparable within an allelic series)"
same,binding signal,NKX3-2 [9],"13.3 upbm affinity estimate (log intensity, higher = more binding, comparable within an allelic series)"
same,binding signal,NKX2-5 [10],"13.1 upbm affinity estimate (log intensity, higher = more binding, comparable within an allelic series)"
same,binding signal,NKX3-2 [11],"13.4 upbm affinity estimate (log intensity, higher = more binding, comparable within an allelic series)"
CCAGGCCG,binding signal,NKX2-5 [1],"8.83 upbm affinity estimate (log intensity, higher = more binding, comparable within an allelic series)"
same,binding signal,NKX2-4 [2],"9.57 upbm affinity estimate (log intensity, higher = more binding, comparable within an allelic series)"
same,binding signal,NKX2-4 [3],"9.57 upbm affinity estimate (log intensity, higher = more binding, comparable within an allelic series)"
same,binding signal,NKX2-4 [4],"9.56 upbm affinity estimate (log intensity, higher = more binding, comparable within an allelic series)"
same,binding signal,NKX2-4 [7],"9.57 upbm affinity estimate (log intensity, higher = more binding, comparable within an allelic series)"
same,binding signal,NKX2-5 [10],"8.78 upbm affinity estimate (log intensity, higher = more binding, comparable within an allelic series)"
ACCACTTA,binding signal,NKX2-5 [1],"13.2 upbm affinity estimate (log intensity, higher = more binding, comparable within an allelic series)"
same,binding signal,NKX2-4 [2],"12.7 upbm affinity estimate (log intensity, higher = more binding, comparable within an allelic series)"
same,binding signal,NKX2-4 [3],"13.1 upbm affinity estimate (log intensity, higher = more binding, comparable within an allelic series)"
same,binding signal,NKX2-4 [4],"12.6 upbm affinity estimate (log intensity, higher = more binding, comparable within an allelic series)"
same,binding signal,NKX2-6 [5],"12.3 upbm affinity estimate (log intensity, higher = more binding, comparable within an allelic series)"
same,binding signal,NKX2-6 [6],"14 upbm affinity estimate (log intensity, higher = more binding, comparable within an allelic series)"
same,binding signal,NKX2-4 [7],"13.2 upbm affinity estimate (log intensity, higher = more binding, comparable within an allelic series)"
same,binding signal,NKX2-6 [8],"11.4 upbm affinity estimate (log intensity, higher = more binding, comparable within an allelic series)"
same,binding signal,NKX3-2 [9],"13.3 upbm affinity estimate (log intensity, higher = more binding, comparable within an allelic series)"
same,binding signal,NKX2-5 [10],"13.1 upbm affinity estimate (log intensity, higher = more binding, comparable within an allelic series)"
same,binding signal,NKX3-2 [11],"13.3 upbm affinity estimate (log intensity, higher = more binding, comparable within an allelic series)"
CGAACGCC,binding signal,NKX2-5 [1],"8.62 upbm affinity estimate (log intensity, higher = more binding, comparable within an allelic series)"
same,binding signal,ALX1 [12],"6.33 upbm affinity estimate (log intensity, higher = more binding, comparable within an allelic series)"
same,binding signal,ALX1 [13],"6.32 upbm affinity estimate (log intensity, higher = more binding, comparable within an allelic series)"
same,binding signal,ALX1 [14],"6.54 upbm affinity estimate (log intensity, higher = more binding, comparable within an allelic series)"
same,binding signal,NKX2-5 [10],"8.69 upbm affinity estimate (log intensity, higher = more binding, comparable within an allelic series)"
CTTCCGTC,binding signal,NKX2-5 [1],"8.85 upbm affinity estimate (log intensity, higher = more binding, comparable within an allelic series)"
same,binding signal,NKX2-5 [10],"8.77 upbm affinity estimate (log intensity, higher = more binding, comparable within an allelic series)"
CTTAAGTA,binding signal,NKX2-5 [1],"12.9 upbm affinity estimate (log intensity, higher = more binding, comparable within an allelic series)"
same,binding signal,NKX2-4 [2],"12.6 upbm affinity estimate (log intensity, higher = more binding, comparable within an allelic series)"
same,binding signal,NKX2-4 [3],"12.9 upbm affinity estimate (log intensity, higher = more binding, comparable within an allelic series)"
same,binding signal,NKX2-4 [4],"12.5 upbm affinity estimate (log intensity, higher = more binding, comparable within an allelic series)"
same,binding signal,NKX2-6 [5],"11.7 upbm affinity estimate (log intensity, higher = more binding, comparable within an allelic series)"
same,binding signal,ALX1 [12],"9.02 upbm affinity estimate (log intensity, higher = more binding, comparable within an allelic series)"
same,binding signal,NKX2-6 [6],"13.7 upbm affinity estimate (log intensity, higher = more binding, comparable within an allelic series)"
same,binding signal,ALX1 [13],"8.85 upbm affinity estimate (log intensity, higher = more binding, comparable within an allelic series)"
same,binding signal,NKX2-4 [7],"13.1 upbm affinity estimate (log intensity, higher = more binding, comparable within an allelic series)"
same,binding signal,NKX2-6 [8],"10.9 upbm affinity estimate (log intensity, higher = more binding, comparable within an allelic series)"
same,binding signal,ALX1 [14],"9.39 upbm affinity estimate (log intensity, higher = more binding, comparable within an allelic series)"
same,binding signal,NKX2-5 [10],"12.8 upbm affinity estimate (log intensity, higher = more binding, comparable within an allelic series)"
CGGTCCAA,binding signal,NKX2-5 [1],"8.45 upbm affinity estimate (log intensity, higher = more binding, comparable within an allelic series)"
same,binding signal,SHOX,"7.28 upbm affinity estimate (log intensity, higher = more binding, comparable within an allelic series)"
same,binding signal,NKX2-5 [10],"8.42 upbm affinity estimate (log intensity, higher = more binding, comparable within an allelic series)"
CGGACCCG,binding signal,NKX2-5 [1],"8.84 upbm affinity estimate (log intensity, higher = more binding, comparable within an allelic series)"
same,binding signal,HOXB4 [15],"8.04 upbm affinity estimate (log intensity, higher = more binding, comparable within an allelic series)"
same,binding signal,HOXB4 [16],"7.9 upbm affinity estimate (log intensity, higher = more binding, comparable within an allelic series)"
same,binding signal,NKX2-5 [10],"8.79 upbm affinity estimate (log intensity, higher = more binding, comparable within an allelic series)"
